Results on 18 sequences are retold here after paper PMC10812921, “Transcriptional Coactivator BOB1 (OBF1, OCA-B) Modulates the Specificity of DNA Recognition by the POU-Domain Factors OCT1 and OCT2 in a Monomeric Configuration”.

The target of one assay is POU1 (OCT1 POU domain) (human, UniProt P14859 260-458). The experiment in a line: EMSA-SELEX-seq; no BOB1; 20 mM Tris-HCl pH 7.6, 140 mM NaCl, 10% glycerol, 0.5 mM EDTA, 0.05% Triton X-100, 0.1 mg/mL BSA, 0.1 mg/mL poly(dI-dC), 5 mM DTT, room temperature, 20 min; high values mean tight binding. The following applies: protein: recombinant; dsDNA, one strand shown. Put shortly: (§1)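 After expression in E. coli BL21, tagged POU-domain proteins were purified under denaturing conditions and then renatured. Each binding reaction held 30 ng protein and 300 ng of a PCR-amplified double-stranded random 35-nt library in 20 μL Tris–HCl pH 7.6 binding buffer, with or without 28 ng coactivator protein, for 20 min at RT. Bands holding complexes were cut from native 6% PAGE, eluted and PCR-amplified across four rounds, and the output was Illumina-sequenced. The value given for binding preference is the share, in percent, of sequenced 8-mers fitting a motif pattern.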
(In general: A gel shift assay detects complexes by their altered migration in electrophoresis.)

Another assay addresses T1, POU2 (OCT2 POU domain) (human, UniProt P09086 175-386).
T1 sequence: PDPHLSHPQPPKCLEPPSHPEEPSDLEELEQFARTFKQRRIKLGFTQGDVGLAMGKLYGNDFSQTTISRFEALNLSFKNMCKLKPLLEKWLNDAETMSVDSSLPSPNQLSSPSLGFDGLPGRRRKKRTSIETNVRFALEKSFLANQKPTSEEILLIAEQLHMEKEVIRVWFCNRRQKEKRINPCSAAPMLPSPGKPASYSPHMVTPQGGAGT
Described as above. As to conditions: protein: recombinant; dsDNA, one strand shown. Put shortly:
as §1

Assay [1] deals with POU1 (OCT1 POU domain);BOB1 (OBF1, OCA-B) (human;human, UniProt P14859;Q16633 260-458;1-256, |). The experiment in a line: EMSA-SELEX-seq; with BOB1 (ternary complex band); 20 mM Tris-HCl pH 7.6, 140 mM NaCl, 10% glycerol, 0.5 mM EDTA, 0.05% Triton X-100, 0.1 mg/mL BSA, 0.1 mg/mL poly(dI-dC), 5 mM DTT, room temperature, 20 min; high values mean tight binding. The following applies: protein: recombinant;recombinant; copies: 1;1; dsDNA, one strand shown. Put shortly: as §1

Assay [2] concerns the target T2, POU2 (OCT2 POU domain);BOB1 (OBF1, OCA-B) (human;human, UniProt P09086;Q16633 175-386;1-256, |).
T2 sequence 1: T1 sequence
T2 sequence 2: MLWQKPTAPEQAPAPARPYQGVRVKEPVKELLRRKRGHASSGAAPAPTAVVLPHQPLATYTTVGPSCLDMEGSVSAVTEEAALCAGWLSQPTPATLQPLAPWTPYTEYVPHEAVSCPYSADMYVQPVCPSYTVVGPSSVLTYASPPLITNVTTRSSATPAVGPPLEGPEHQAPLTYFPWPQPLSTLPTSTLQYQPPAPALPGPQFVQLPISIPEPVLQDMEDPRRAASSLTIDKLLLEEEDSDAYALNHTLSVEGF
Described as above. As to conditions: protein: recombinant;recombinant; copies: 1;1; dsDNA, one strand shown. Put shortly:
as §1

Chain of POU1 (OCT1 POU domain) (P14859 260-458): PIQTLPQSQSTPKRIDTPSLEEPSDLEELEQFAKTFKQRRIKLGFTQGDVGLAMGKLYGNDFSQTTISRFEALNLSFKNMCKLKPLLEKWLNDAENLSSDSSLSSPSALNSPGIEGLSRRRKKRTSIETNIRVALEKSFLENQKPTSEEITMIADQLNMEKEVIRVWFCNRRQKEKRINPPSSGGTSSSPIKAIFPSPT

On to ACTAGAAT, for which the binding signal is 0.0473 % of ANNNNAAN 8-mers with POU1 (OCT1 POU domain), 0.061 % of ANNNNAAN 8-mers in the assay with POU2 (OCT2 POU domain), 0.0589 % of ANNNNAAN 8-mers in assay [1] and 0.0438 % of ANNNNAAN 8-mers in assay [2].
Taken in the same sequence, the figures for ATGCGAAG were 0.0538 % of ANNNNAAN 8-mers, 0.0604 % of ANNNNAAN 8-mers, 0.0523 % of ANNNNAAN 8-mers and 0.057 % of ANNNNAAN 8-mers.
Taken in the same sequence, the figures for ATACAAAG were 0.0984 % of ANNNNAAN 8-mers, 0.0938 % of ANNNNAAN 8-mers, 0.139 % of ANNNNAAN 8-mers and 0.09 % of ANNNNAAN 8-mers.
Taken in the same sequence, the figures for AGCGTAAA were 0.0427 % of ANNNNAAN 8-mers, 0.0455 % of ANNNNAAN 8-mers, 0.0347 % of ANNNNAAN 8-mers and 0.0396 % of ANNNNAAN 8-mers.
ATGAGAAC: the binding signal is 0.0404 % of ANNNNAAN 8-mers with POU1 (OCT1 POU domain), 0.0552 % of ANNNNAAN 8-mers in the assay with POU2 (OCT2 POU domain), 0.03 % of ANNNNAAN 8-mers in assay [1] and 0.0388 % of ANNNNAAN 8-mers in assay [2].
On to ATTGGAAG, for which the binding signal with POU1 (OCT1 POU domain) is 0.0309 % of ANNNNAAN 8-mers; with POU2 (OCT2 POU domain), 0.0547 % of ANNNNAAN 8-mers; in assay [1], 0.0371 % of ANNNNAAN 8-mers; in assay [2] it was 0.0438 % of ANNNNAAN 8-mers.
For ACTCAAAA, in that order: 0.0427 % of ANNNNAAN 8-mers, 0.0339 % of ANNNNAAN 8-mers, 0.046 % of ANNNNAAN 8-mers and 0.0363 % of ANNNNAAN 8-mers.
Taken in the same sequence, the figures for AGGGGAAC were 0.0416 % of ANNNNAAN 8-mers, 0.0414 % of ANNNNAAN 8-mers, 0.0355 % of ANNNNAAN 8-mers and 0.0487 % of ANNNNAAN 8-mers.
For the sequence ATGCCAAC, the binding signal is 0.0225 % of ANNNNAAN 8-mers with POU1 (OCT1 POU domain), 0.0293 % of ANNNNAAN 8-mers with POU2 (OCT2 POU domain), 0.025 % of ANNNNAAN 8-mers in assay [1] and 0.0124 % of ANNNNAAN 8-mers in assay [2].
Taken in the same sequence, the figures for AGGGGAAT were 0.11 % of ANNNNAAN 8-mers, 0.121 % of ANNNNAAN 8-mers, 0.089 % of ANNNNAAN 8-mers and 0.11 % of ANNNNAAN 8-mers.
Taken in the same sequence, the figures for ACGCGAAG were 0.0172 % of ANNNNAAN 8-mers, 0.0121 % of ANNNNAAN 8-mers, 0.0168 % of ANNNNAAN 8-mers and 0.0239 % of ANNNNAAN 8-mers.
Taken in the same sequence, the figures for AGATAAAC were 0.04 % of ANNNNAAN 8-mers, 0.0506 % of ANNNNAAN 8-mers, 0.0519 % of ANNNNAAN 8-mers and 0.0487 % of ANNNNAAN 8-mers.
In the case of ATCAGAAG, the binding signal with POU1 (OCT1 POU domain) is 0.0271 % of ANNNNAAN 8-mers; with POU2 (OCT2 POU domain), 0.0363 % of ANNNNAAN 8-mers; in assay [1], 0.0359 % of ANNNNAAN 8-mers; in assay [2], 0.033 % of ANNNNAAN 8-mers.
Taken in the same sequence, the figures for ATCCAAAG were 0.0427 % of ANNNNAAN 8-mers, 0.0397 % of ANNNNAAN 8-mers, 0.0566 % of ANNNNAAN 8-mers and 0.0446 % of ANNNNAAN 8-mers.
On to ATACTAAG, for which the binding signal in the assay with POU1 (OCT1 POU domain) is 0.045 % of ANNNNAAN 8-mers; with POU2 (OCT2 POU domain), 0.0518 % of ANNNNAAN 8-mers; in assay [1] it was 0.0441 % of ANNNNAAN 8-mers; in assay [2], 0.0438 % of ANNNNAAN 8-mers.
For AAACCAAA, in that order: 0.0538 % of ANNNNAAN 8-mers, 0.0506 % of ANNNNAAN 8-mers, 0.0761 % of ANNNNAAN 8-mers and 0.0446 % of ANNNNAAN 8-mers.
For AGCGCAAG, in that order: 0.013 % of ANNNNAAN 8-mers, 0.0121 % of ANNNNAAN 8-mers, 0.0144 % of ANNNNAAN 8-mers and 0.0165 % of ANNNNAAN 8-mers.
For AAAGCAAG, in that order: 0.04 % of ANNNNAAN 8-mers, 0.0368 % of ANNNNAAN 8-mers, 0.0457 % of ANNNNAAN 8-mers and 0.0421 % of ANNNNAAN 8-mers.
